For one experiment, the system named is TAB113. Briefly: qHTS profiling for inhibitors of Plasmodium falciparum proliferation (AID 504749). Note: nearly all actives have a fitted effect of over 60% in size. Note: potency is the fitted concentration of half-maximal effect. As to conditions: P. falciparum in erythrocytes, SYBR Green DNA, 72 h; series mostly up to 28.7 µM. Summed up:
(§1)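 P. falciparum-infected erythrocytes (0.3% parasitemia, 2.5% hematocrit final) were exposed to compounds for 72 h at 37 C in 5% CO2, then lysed with SYBR Green buffer overnight at room temperature; parasite DNA fluorescence was normalized to artemisinin and DMSO controls.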
(In general: qHTS replaces the single test concentration by a dilution series.)

Another experiment deals with CRL-7250. Briefly: Cytotoxic Profiling of Annotated Libraries Using Quantitative High-Throughput Screening (AID 1296008). For max response: % is set by controls: 0 for no effect and ±100 for the full control effect. Note: nearly all actives have a fitted effect of over 60% in size. Note: potency is the fitted concentration of half-maximal effect. The note with it: Five cell lines viability, CellTiter-Glo ATP luminescence, 48-72 h; max response: hits give low values. In short, it runs like this:
(§2)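 Compounds were pin-transferred onto cells and incubated 48 or 72 hr at 37 degree Celsius, 95% humidity. CellTiter-Glo was added, plates sat 10 min at room temperature, then ATP-coupled luminescence was imaged as the viability read-out.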
Background: Cellular ATP, detected with luciferase, serves as a proxy for viable cell number.

Another experiment has as its system HEK293. The description is as above. As to conditions: Five cell lines viability, CellTiter-Glo ATP luminescence, 48-72 h; max response: hits give low values. In short, it runs like this:
as §2

The next experiment has as its system HaCat. Described as above. The note with it: Five cell lines viability, CellTiter-Glo ATP luminescence, 48-72 h; max response: hits give low values. In short, it runs like this:
as §2

Another experiment deals with KB-3-1. The experiment is described as above. The note with it: Five cell lines viability, CellTiter-Glo ATP luminescence, 48-72 h; max response: hits give low values. In short, it runs like this:
as §2

Experiment [1] concerns NIH3T3. Described as above. The note with it: Five cell lines viability, CellTiter-Glo ATP luminescence, 48-72 h; max response: hits give low values. Summed up:
as §2

The subject of a further experiment is MCC-26. Briefly: qHTS assay to identify novel small-molecules to repurpose for Merkel cell carcinoma treatment (AID 1296009). Note: nearly all actives have a fitted effect of over 60% in size. Note: potency is the fitted concentration of half-maximal effect. As to conditions: MCC and control cell lines, CellTiter-Glo viability, 72 h; series mostly up to 46 µM. Summed up:
(§3)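 Cells exposed to NPC (8-point) and MIPE (11-point) compound dilutions for 72 hr at 37 degree celsius; viability read by CellTiter-Glo luminescence, normalized to no-cell and DMSO in-plate controls.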

The subject of a further experiment is MKL-2. Described as above. As to conditions: MCC and control cell lines, CellTiter-Glo viability, 72 h; series mostly up to 46 µM. In short, it runs like this: as §3
A further experiment concerns TAB165. Briefly: qHTS profiling for inhibitors of Plasmodium falciparum proliferation (AID 504749). Note: nearly all actives have a fitted effect of over 60% in size. Note: potency is the fitted concentration of half-maximal effect. As to conditions: P. falciparum in erythrocytes, SYBR Green DNA, 72 h; series mostly up to 28.7 µM. Summed up: as §1
In a further experiment the test system is W2. The experiment is described as above. As to conditions: P. falciparum in erythrocytes, SYBR Green DNA, 72 h; series mostly up to 28.7 µM. In short, it runs like this:
as §1

A further experiment deals with HEK293T. The experiment in a line: qHTS assay to identify novel small-molecules to repurpose for Merkel cell carcinoma treatment (AID 1296009). Note: nearly all actives have a fitted effect of over 60% in size. Note: potency is the fitted concentration of half-maximal effect. As to conditions: MCC and control cell lines, CellTiter-Glo viability, 72 h; at 44.8 µM (top of the series) unless noted. Summed up:
as §3

A further experiment deals with MCC-13. The description is as above. The note with it: MCC and control cell lines, CellTiter-Glo viability, 72 h; series mostly up to 46 µM. Summed up:
as §3

The test system of the next experiment is MKL-1. The experiment is described as above. The note with it: MCC and control cell lines, CellTiter-Glo viability, 72 h; series mostly up to 46 µM. Summed up: as §3
In another experiment the test system is UISO. The description is as above. The note with it: MCC and control cell lines, CellTiter-Glo viability, 72 h; series mostly up to 46 µM. Summed up: as §3
The subject of another experiment is WaGa. The description is as above. As to conditions: MCC and control cell lines, CellTiter-Glo viability, 72 h; series mostly up to 46 µM. In short, it runs like this: as §3
The subject of a further experiment is C33A. Briefly: Primary qHTS to identify gynecologic anti-cancer compounds using libraries of approved drugs and bioactive compounds (AID 1345084). Note: % is set by controls: 0 for no effect and ±100 for the full control effect; nearly all actives have a fitted effect of over 55% in size. The note with it: Gynecologic cancer cell panel viability, ATPlite luminescence, 48 h; series mostly up to 57.5 µM. In short, it runs like this: (§4)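 Measured: luminescence after ATPlite addition (15 min, RT). Exposure: 48 h, 37 C, 5% CO2.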

The next experiment concerns CAOV3. The description is as above. The note with it: Gynecologic cancer cell panel viability, ATPlite luminescence, 48 h; series mostly up to 57.5 µM. In short, it runs like this: as §4
Another experiment concerns CASKI. Described as above. As to conditions: Gynecologic cancer cell panel viability, ATPlite luminescence, 48 h; series mostly up to 57.5 µM. In short, it runs like this: as §4
The test system of experiment [2] is NIH3T3. Briefly: qHTS assay to identify novel small-molecules to repurpose for Merkel cell carcinoma treatment (AID 1296009). Note: nearly all actives have a fitted effect of over 60% in size. Note: potency is the fitted concentration of half-maximal effect. As to conditions: MCC and control cell lines, CellTiter-Glo viability, 72 h; at 44.8 µM (top of the series) unless noted. Summed up:
as §3

Several values for one entry are separate records, joined by “and”; a condition that tells them apart may be missing. Equal values may be shown once. Results filed as inconclusive are left out. A number with no mark means an inactive call. Activity calls are given as the source filed them. Calls come from the whole dose curve; as a rule, active = well fitted curve in the direction sought with a large enough effect; inconclusive = small, poorly fitted or top-dose-only effect, or another doubt; inactive = no such curve, though single readings can be large; an effect the other way counts as inactive or inconclusive. Numbered stars: 1 amine (or outer) side, 2 acyl side, 3 side chain; on linkers, the order of the positions; unused ones are H or OH. Bridge positions count the residues as written; N and C are the ends. Square brackets hold non-standard residues; d marks the D form. Peptide text beside a SMILES is read from it. I, II: the chains in the order shown. Actinocin(9to1) = Cc1c2oc3c(C)ccc(C(=O)[*:1])c3nc-2c(C(=O)[*:2])c(N)c1=O; NMeV = CN[C@H](C(=O)O)C(C)C; Sar = CNCC(=O)O

As for `CCOc1ccc(Cc2nccc3cc(OCC)c(OCC)cc23)cc1OCC`, the Potency result in the experiment with TAB113 and in the experiment on MCC-26 was “inactive” in each case. In addition, the values for the Potency with CRL-7250, in the experiment with HEK293 and with MKL-2 were 15000 nM (active), 7500 nM (active) and 16800 nM (active), respectively. Moreover, the max response in the experiment on HaCat was -22.8%; in the experiment with KB-3-1, 1.15%; with NIH3T3 [1], -24.3%.
On to `C=CCc1ccc(O)c(OC)c1`, for which the Potency entry in the experiment on TAB113, with TAB165, with W2, with MCC-13, with MKL-1 and in the experiment on MKL-2 was “inactive” each time. The Potency entry in the experiment on UISO, in the experiment on WaGa, with C33A, in the experiment on CAOV3 and with CASKI was “inactive” in each case. The outcome in the experiment on CRL-7250, with HEK293 and in the experiment with HEK293T was inactive. In addition, the max response with HaCat was -0.0642%; in the experiment with KB-3-1, 3.55%; in the experiment with NIH3T3 [1], 3.27%.
On to `Cc1c2oc3c(C)ccc(C(=O)N[C@@H]4C(=O)N[C@H](C(C)C)C(=O)N5CCC[C@H]5C(=O)N(C)CC(=O)N(C)[C@@H](C(C)C)C(=O)O[C@@H]4C)c3nc-2c(C(=O)N[C@@H]2C(=O)N[C@H](C(C)C)C(=O)N3CCC[C@H]3C(=O)N(C)CC(=O)N(C)[C@@H](C(C)C)C(=O)O[C@@H]2C)c(N)c1=O` (I: T[dV]P[Sar][NMeV] / II: T[dV]P[Sar][NMeV]; ester I:1-I:C, II:1-II:C; linker I:N-II:N via Actinocin(9to1)), for which the Potency with TAB113 is 6.3 nM (active); with TAB165, 4.5 nM (active); in the experiment with W2, 5.4 nM (active); in the experiment on CRL-7250, 4.2 nM (active); with HEK293 it was 2.1 nM (active); in the experiment on HaCat it was 18.8 nM (active). Besides, the Potency in the experiment on KB-3-1 is 20.6 nM (active); in the experiment on MCC-13, 33.5 nM (active); in the experiment with MCC-26, 21.1 nM (active); in the experiment with MKL-2 it was 3.8 nM (active); in the experiment with UISO, 3.3 nM (active).
As for `CCC(=O)c1c(O)cc(O)cc1O`, the Potency result in the experiment with TAB113, with TAB165, with W2, in the experiment on MCC-13, with MKL-1 and with MKL-2 was “inactive” in each case. For the same compound, the Potency result in the experiment on UISO, in the experiment on WaGa, in the experiment with C33A, in the experiment on CAOV3 and in the experiment on CASKI was “inactive” in each case. Moreover, the max response in the experiment on CRL-7250 is 1.93%; with HaCat, 3.62%; in the experiment with KB-3-1, -16.9%; with NIH3T3 [1], 0.801%. For the same compound, the compound was called inactive in the experiment with HEK293 and in the experiment with HEK293T.
`CN(C)CC/C=C1/c2ccccc2COc2ccc(CC(=O)O)cc21`: the max response with CRL-7250 is 2.78%; in the experiment on HEK293 it was 1.17%; with HaCat, -4.81%; in the experiment on KB-3-1, -7.2%; with NIH3T3 [1] it was -1.64%. In addition, the Potency result in the experiment on MCC-13, with MCC-26, in the experiment with MKL-1, in the experiment on MKL-2, in the experiment with UISO and in the experiment on WaGa was “inactive” in each case. Besides, the Potency result in the experiment with C33A, in the experiment on CAOV3 and in the experiment with CASKI was “inactive” each time.
Regarding `C[C@]12CCC(=O)C=C1CC[C@H]1[C@@H]3CC[C@](O)(C(=O)CO)[C@@]3(C)C[C@H](O)[C@@]12F`, the Potency result with TAB165, in the experiment with W2, with MCC-13, in the experiment on MCC-26, with MKL-1 and with MKL-2 was “inactive” each time. Also, the Potency result in the experiment with UISO, in the experiment with WaGa, in the experiment with C33A and in the experiment with CASKI was “inactive” each time. The max response in the experiment with CRL-7250 was -14.8%; in the experiment on HEK293, -5.58%; in the experiment with HaCat, -3.35%; with KB-3-1, 18.3% and -1.2%. In addition, the compound was classed as inactive in the experiment with NIH3T3 [1] and with NIH3T3 [2].
